Inconclusive results are not listed. Active and inactive are the calls of the source. Unless noted, calls follow the shape of the dose curve; as a rule, active = well fitted curve in the direction sought with a large enough effect; inconclusive = small, poorly fitted or top-dose-only effect, or another doubt; inactive = no such curve, though single readings can be large; an effect the other way counts as inactive or inconclusive.
Key:
Furin (Homo sapiens) = Furin (Homo sapiens) (UniProt P09958); experiment: Furin counterscreen qHTS for Zika virus inhibitors (AID 1347149); also: nearly all actives have a fitted effect of over 70% in size; also: potency is read from the fitted curve at half-maximal effect;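 as to activity change, negative = inhibition: purified recombinant full-length human furin enzyme at 5 nM; fluorescence gain from furin cutting a BOC-RVRR-AMC peptide substrate over 15 min; top concentration of the series differs between compounds; plate controls were no-inhibitor control for no effect and no-enzyme control for full effect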
Summary of the method: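 Counterscreen measures cleavage of 2 microM BOC-RVRR-AMC, below its ~15 microM Km, by 5 nM full-length human furin at pH 7.0 after a 15-min compound preincubation. Inhibition derives from the 15-min fluorescence increase at 37C.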

[1] = test system: Zika virus NS2B-NS3 protease (linked construct); experiment: Confirmatory screen NINDS AMC qHTS for Zika virus inhibitors (AID 1347152); also: nearly all actives have a fitted effect of over 70% in size; also: potency is read from the fitted curve at half-maximal effect;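 as to activity change, negative = inhibition: AMC fluorescence gain from cleaved Bz-Nle-KRR-AMC substrate over 15 min; top concentration of the series differs between compounds; 0% = no-inhibitor control and -100% = no-enzyme control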
Summary of the method: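 Enzyme (1 nM, linked construct) was preincubated with compound for 15 minutes at room temperature in 10 mM Tris-HCl pH 8.0 with 0.01% Tween 20. Bz-Nle-Lys-Arg-Arg-AMC was then added to 10 microM, and AMC fluorescence was recorded immediately and after 15 minutes.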

[2] = ZIKV-mCherry secondary qHTS for Zika virus inhibitors (AID 1347158); also: potency is read from the fitted curve at half-maximal effect; as to activity change, negative = inhibition: top concentration of the series differs between compounds
Summary of the method: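 Percent infection is the share of Hoechst-identified Vero nuclei with mCherry signal above 450 RFU (3 SD over negative controls). Cells were infected with recombinant ZIKV-mCherry at MOI 1 after compound addition and imaged 48–72 h later.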

[3] = Confirmatory screen NINDS Rhodamine qHTS for Zika virus inhibitors (AID 1347161); also: potency is read from the fitted curve at half-maximal effect; nearly all actives have a fitted effect of over 60% in size
Summary of the method: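 Single-chain NS2B-NS3 protease, 25 nM, pH 8.0; compounds preincubated 15 min. Activity: Rhodamine110 release from 1.5 microM substrate over 15 min, room temperature, data fitted to 4-parameter Hill.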

[4] = test system: Zika virus NS2B-NS3 protease (linked); experiment: 384 well plate NINDS AMC confirmatory qHTS for Zika virus inhibitors (AID 1347163); also: nearly all actives have a fitted effect of over 50% in size; also: potency is read from the fitted curve at half-maximal effect;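 as to activity change, negative = inhibition: linked protease at 5 30 or 60 nM final depending on run; fluorescence of AMC released from Ac-VKTGKR-AMC peptide cleaved by the protease; top concentration of the series differs between compounds; 0% = no-inhibitor control and -100% = no-enzyme control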
Summary of the method: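 Fluorescence at 355/460 nm was read after 25 minutes of cleavage of 30 microM Ac-VKTGKR-AMC at room temperature, in the dark. Before substrate addition, compounds (up to 1 mM final) sat ~15 minutes with 5, 30 or 60 nM linked protease. Signals were normalized to no-enzyme and no-inhibitor wells.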

[5] = Tertiary RLuc qRT-PCR qHTS assay for Zika virus inhibitors (AID 1347169); also: top concentration of the series differs between compounds; % is scaled to controls: 0 for no effect and ±100 for the full control effect; nearly all actives have a fitted effect of over 55% in size
Summary of the method: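 Vero, 1,000 cells/well, o/n 37 C; cpd pinned in DMSO; ZIKV-RLuc Cambodian, MOI 1-2, 48-72 h 37 C; live-cell RLuc substrate, lum read at 1-1.5 h.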

[6] = Vero cells viability qHTS for Zika virus inhibitors (AID 1347167); also: % is scaled to controls: 0 for no effect and ±100 for the full control effect
Summary of the method: (§1)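 qHTS titration; 24-48 h compound exposure, 37 degrees C/5% CO2; DMEM, 4% FBS; CellTiter Glo ATP luminescence.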

[7] = HepG2 cells viability qHTS for Zika virus inhibitors (AID 1347168); also: % is scaled to controls: 0 for no effect and ±100 for the full control effect
Summary of the method: as §1

[8] = Primary qHTS for small molecule stabilizers of the endoplasmic reticulum resident proteome: Secreted ER Calcium Modulated Protein (SERCaMP) assay (AID 1508630); also: % is scaled to controls: 0 for no effect and ±100 for the full control effect
Summary of the method: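 The SH-SY5Y reporter protocol was run at 3 concentrations up to 38.3 uM (primary) or 11 concentrations (follow-up): 16 h compound, 100 nM thapsigargin for 4 h, then extracellular luciferase luminescence.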

[9] = Confirmatory screen GU Rhodamine qHTS for Zika virus inhibitors qHTS (AID 1347157); also: potency is read from the fitted curve at half-maximal effect; nearly all actives have a fitted effect of over 70% in size
Summary of the method: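 Buffer 10 mM Tris-HCl pH 8.0, 0.01% Tween 20. Unlinked protease 25 nM; compound preincubation 15 min, RT, protected from light. Substrate Rhod110, 1.5 microM; ~15% conversion in 15 min.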

[10] = test system: Zika virus NS2B-NS3 protease (linked construct); experiment: 384 well plate NINDS Rhodamine confirmatory qHTS for Zika virus inhibitors (AID 1347164);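 also: fluorescence from protease cleavage of Ac-LKRR-rhodamine 110 substrate; potency is read from the fitted curve at half-maximal effect; nearly all actives have a fitted effect of over 65% in size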
Summary of the method: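 Enzyme (final 5/30/60 nM) + cpd (DMSO), ~15 min; add Ac-LKRR-Rd 10 microM final; 25 min RT, dark; FI ex 485/em 538; normalized to no-enzyme, no-inhibitor ctrls; aprotinin intraplate ctrl.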

[11] = biological target: Rap guanine nucleotide exchange factor 3 (Homo sapiens) (UniProt O95398); experiment: Confirmatory qHTS for antagonist of cAMP-regulated guanine nucleotide exchange factor 3 (EPAC1) (AID 1645880); also: potency is read from the fitted curve at half-maximal effect; nearly all actives have a fitted effect of over 55% in size
Summary of the method: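 Released BODIPY-GDP fluoresces less than Rap1-bound BODIPY-GDP; the signal is followed at 480/540 nm at 5-min intervals over 30 min, after 5 min at room temperature. Reactions contain 100 nM EPAC1, 250 nM RAP1B-BODIPY-GDP and 50 uM GDP; results are normalized to ATA and DMSO.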

[12] = biological target: Rap guanine nucleotide exchange factor 3 (Homo sapiens) (UniProt O95398); experiment: Confirmatory qHTS for agonist of cAMP-regulated guanine nucleotide exchange factor 3 (EPAC1) (AID 1645881);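 also: EPAC1 catalysed release of BODIPY-GDP from Rap1B seen as fluorescence loss; 100% = effect of cAMP agonist control; nearly all actives have a fitted effect of over 75% in size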
[13] = biological target: Rap guanine nucleotide exchange factor 4 (Homo sapiens) (UniProt Q8WZA2); experiment: Confirmatory qHTS for agonist of cAMP-regulated guanine nucleotide exchange factor 4 (EPAC2) (AID 1645884);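 also: nucleotide exchange releases bodipy-GDP from Rap1 and this lowers its fluorescence; % is scaled to controls: 0 for no effect and ±100 for the full control effect; nearly all actives have a fitted effect of over 65% in size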
[14] = biological target: Rap guanine nucleotide exchange factor 4 (Homo sapiens) (UniProt Q8WZA2); experiment: Confirmatory qHTS for antagonist of cAMP-regulated guanine nucleotide exchange factor 4 (EPAC2) (AID 1645885); also: % is scaled to controls: 0 for no effect and ±100 for the full control effect; nearly all actives have a fitted effect of over 25% in size
[15] = biological target: Rap guanine nucleotide exchange factor 3 (Homo sapiens) (UniProt O95398); experiment: Counterscreen qHTS for antagonist of cAMP-regulated guanine nucleotide exchange factor 3 (EPAC1) (AID 1645888); also: % of control where 0% means no effect
Summary of the method: (§2)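 Rap1B–BODIPY-GDP (250 nM) with 50 uM GDP; compounds pin-transferred to 9.74 nM–152 uM final (activator) or from 7.32 nM upwards (inhibitor). Fluorescence Ex/Em 480/540 nm read at 5 and 30 min, then after adding cAMP or buffer, at room temperature.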

[16] = biological target: Rap guanine nucleotide exchange factor 3 (Homo sapiens) (UniProt O95398); experiment: Counterscreen qHTS for agonist of cAMP-regulated guanine nucleotide exchange factor 3 (EPAC1) (AID 1645889); also: % of control where 0% means no effect; nearly all actives have a fitted effect of over 40% in size
Summary of the method: as §2

[17] = biological target: Cytochrome P450 3A4 (Homo sapiens) (UniProt P08684); experiment: qHTS Assay for Inhibitors and Substrates of Cytochrome P450 3A4 (AID 884); also: % is scaled to controls: 0 for no effect and ±100 for the full control effect; nearly all actives have a fitted effect of over 50% in size
Summary of the method: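 Luminescent readout of luciferin produced by CYP3A4 (20 nM) dealkylation of Luciferin-PPXE, 25 uM (its KM). NADPH-driven reaction ran 60 min at RT after 10 min compound preincubation; data scaled to 57 uM ketoconazole as 100% inhibition.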

[18] = Confirmation and Secondary Assay for Modulators of Hemoglobin Beta Chain Splicing at IVS2 654 locus (AID 910);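 also: HeLa cells stably carrying EGFP split by mutant beta-globin IVS2-654 intron; % of control where 0% means no effect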
Summary of the method: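 HeLa cells stably expressing EGFP interrupted by β-globin IVS2-654 intron, seeded overnight in Opti-MEM/2% FCS, then treated 2 days at 37 °C. Restored splicing read as total peak GFP intensity per well by laser scanning cytometry (488 nm excitation, 500–520 nm emission); 500 nM antisense PNA as control.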

[19] = Confirmation and Secondary Assay for Modulators of Hemoglobin Beta Chain Splicing at IVS2 705 locus (AID 930);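 also: HeLa cells stably expressing the EGFP-705 splicing reporter; GFP fluorescence per well restored by corrected splicing of the IVS2-705 intron in EGFP; % of control where 0% means no effect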
Summary of the method: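 HeLa cells stably carrying EGFP interrupted by mutant beta-globin intron 2 (IVS2-705) treated 2 days at 37C with compound; 500 nM antisense PNA as control. Correct splicing read as total peak GFP intensity per well by laser-scanning cytometry.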

[20] = qHTS Assay for Lipid Storage Modulators (AID 1519; calls by dose curve; as to activity change, negative = inhibition: % is scaled to controls: 0 for no effect and ±100 for the full control effect); conditions: Drosophila S3 cells, BODIPY lipid droplet/cell ratio, laser cytometry, cells loaded with oleic acid
Summary of the method: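 Cells seeded at 5,000 per well were treated with compounds over a concentration series and loaded with oleic acid (400 uM, as added). Lipid droplet fluorescence (488 nm excitation, 500-530 nm channel) was read by laser-scanning cytometry and normalized to 20 uM Triacsin C.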

[21] = biological target: Ubiquitin carboxyl-terminal hydrolase 1 (Homo sapiens) (UniProt O94782); experiment: Inhibitors of USP1/UAF1: Pilot qHTS (AID 504865); also: potency is read from the fitted curve at half-maximal effect; nearly all actives have a fitted effect of over 35% in size
Summary of the method: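 In 50mM HEPES pH 7.8 containing 0.5mM EDTA, 1mM TCEP, 0.1 mg/ml BSA and 0.01% Tween-20, 1nM USP1/UAF1 is exposed to compound for 15 min, then Ub-Rho (150nM final) is added and fluorescence is read over time.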

[22] = test system: Zika virus NS2B-NS3 protease (unlinked complex); experiment: Confirmatory screen GU AMC qHTS for Zika virus inhibitors (AID 1347153);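 also: enzyme at 25 nM with substrate at 10 µM below its Km of 18.3 µM; potency is read from the fitted curve at half-maximal effect; nearly all actives have a fitted effect of over 70% in size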
Summary of the method: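 Noncovalent NS2B hydrophilic domain/NS3 protease complex (25 nM) in 10 mM Tris-HCl pH 8.0, 0.01% Tween 20 was preincubated 15 min at room temperature with compounds. Then 10 µM AMC substrate (Km 18.3 µM) was added; fluorescence was read over 15 min and fitted to a 4-parameter Hill equation.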

Rap guanine nucleotide exchange factor 3 (Homo sapiens), sequence (O95398 whole entry, looked up): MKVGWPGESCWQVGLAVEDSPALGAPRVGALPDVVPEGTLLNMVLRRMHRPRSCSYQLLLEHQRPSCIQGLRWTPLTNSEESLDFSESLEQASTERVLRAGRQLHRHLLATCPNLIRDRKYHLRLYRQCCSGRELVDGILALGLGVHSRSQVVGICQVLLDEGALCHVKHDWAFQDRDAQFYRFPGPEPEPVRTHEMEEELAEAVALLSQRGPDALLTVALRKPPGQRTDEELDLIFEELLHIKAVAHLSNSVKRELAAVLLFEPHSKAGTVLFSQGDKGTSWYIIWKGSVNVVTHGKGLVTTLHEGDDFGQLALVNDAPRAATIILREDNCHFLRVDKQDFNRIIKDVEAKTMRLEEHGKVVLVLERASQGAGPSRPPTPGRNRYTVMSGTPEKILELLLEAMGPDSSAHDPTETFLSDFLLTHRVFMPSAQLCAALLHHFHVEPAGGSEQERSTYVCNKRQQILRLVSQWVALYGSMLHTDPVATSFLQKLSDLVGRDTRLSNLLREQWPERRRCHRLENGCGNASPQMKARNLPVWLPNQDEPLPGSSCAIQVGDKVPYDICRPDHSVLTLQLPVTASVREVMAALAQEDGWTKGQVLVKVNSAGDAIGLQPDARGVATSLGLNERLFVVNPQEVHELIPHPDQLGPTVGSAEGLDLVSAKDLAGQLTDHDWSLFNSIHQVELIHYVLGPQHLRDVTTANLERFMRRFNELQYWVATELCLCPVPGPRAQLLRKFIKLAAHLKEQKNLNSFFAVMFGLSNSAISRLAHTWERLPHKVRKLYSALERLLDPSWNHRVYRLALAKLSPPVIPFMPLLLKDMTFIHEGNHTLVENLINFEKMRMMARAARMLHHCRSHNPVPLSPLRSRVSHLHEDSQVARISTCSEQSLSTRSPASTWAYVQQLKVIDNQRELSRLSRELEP
Furin (Homo sapiens), sequence (P09958 whole entry, looked up): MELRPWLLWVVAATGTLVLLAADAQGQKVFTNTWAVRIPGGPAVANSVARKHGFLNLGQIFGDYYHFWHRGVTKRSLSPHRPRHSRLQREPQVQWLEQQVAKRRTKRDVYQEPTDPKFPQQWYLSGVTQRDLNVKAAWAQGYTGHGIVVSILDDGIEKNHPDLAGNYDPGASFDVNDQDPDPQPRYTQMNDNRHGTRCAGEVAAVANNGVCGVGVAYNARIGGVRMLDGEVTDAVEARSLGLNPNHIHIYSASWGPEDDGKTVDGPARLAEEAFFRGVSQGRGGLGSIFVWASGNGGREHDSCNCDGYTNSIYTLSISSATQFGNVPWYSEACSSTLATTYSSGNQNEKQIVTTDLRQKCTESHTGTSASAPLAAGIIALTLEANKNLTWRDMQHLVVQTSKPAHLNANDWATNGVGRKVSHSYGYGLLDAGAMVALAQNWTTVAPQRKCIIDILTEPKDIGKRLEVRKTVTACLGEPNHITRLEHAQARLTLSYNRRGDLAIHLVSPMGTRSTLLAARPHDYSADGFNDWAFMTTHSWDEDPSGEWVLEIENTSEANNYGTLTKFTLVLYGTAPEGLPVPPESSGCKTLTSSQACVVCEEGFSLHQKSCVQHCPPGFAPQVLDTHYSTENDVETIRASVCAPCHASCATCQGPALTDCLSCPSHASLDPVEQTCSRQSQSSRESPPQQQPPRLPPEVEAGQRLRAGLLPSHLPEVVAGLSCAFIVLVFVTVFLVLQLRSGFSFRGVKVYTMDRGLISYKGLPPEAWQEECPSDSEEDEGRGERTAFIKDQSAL
Rap guanine nucleotide exchange factor 4 (Homo sapiens), sequence (Q8WZA2 whole entry, looked up): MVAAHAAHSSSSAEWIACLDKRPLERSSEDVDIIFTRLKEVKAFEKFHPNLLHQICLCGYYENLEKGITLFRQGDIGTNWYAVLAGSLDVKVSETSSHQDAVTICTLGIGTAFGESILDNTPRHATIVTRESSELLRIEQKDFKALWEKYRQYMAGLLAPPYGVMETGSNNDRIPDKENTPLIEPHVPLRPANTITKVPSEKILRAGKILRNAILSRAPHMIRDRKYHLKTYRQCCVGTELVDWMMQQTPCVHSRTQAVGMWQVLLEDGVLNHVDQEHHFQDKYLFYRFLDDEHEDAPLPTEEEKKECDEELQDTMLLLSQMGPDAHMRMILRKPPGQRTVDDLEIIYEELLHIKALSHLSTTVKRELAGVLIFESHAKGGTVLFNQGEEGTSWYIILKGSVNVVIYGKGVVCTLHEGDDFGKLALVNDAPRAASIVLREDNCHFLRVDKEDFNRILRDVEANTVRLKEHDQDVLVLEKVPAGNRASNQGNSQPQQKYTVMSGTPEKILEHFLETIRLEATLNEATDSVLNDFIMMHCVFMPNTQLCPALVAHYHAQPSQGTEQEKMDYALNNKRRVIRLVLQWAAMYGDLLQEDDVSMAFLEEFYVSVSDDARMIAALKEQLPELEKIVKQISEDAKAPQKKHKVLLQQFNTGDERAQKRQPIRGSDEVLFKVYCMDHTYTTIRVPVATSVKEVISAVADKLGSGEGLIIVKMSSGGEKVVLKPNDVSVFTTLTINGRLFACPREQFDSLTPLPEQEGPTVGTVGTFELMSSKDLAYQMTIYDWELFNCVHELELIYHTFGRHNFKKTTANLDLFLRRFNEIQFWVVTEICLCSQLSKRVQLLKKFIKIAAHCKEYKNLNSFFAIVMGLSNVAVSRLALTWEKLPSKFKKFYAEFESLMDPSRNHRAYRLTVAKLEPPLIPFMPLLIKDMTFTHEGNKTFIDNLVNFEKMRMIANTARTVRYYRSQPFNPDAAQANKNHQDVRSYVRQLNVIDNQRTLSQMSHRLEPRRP
Ubiquitin carboxyl-terminal hydrolase 1 (Homo sapiens), sequence (O94782 whole entry, looked up): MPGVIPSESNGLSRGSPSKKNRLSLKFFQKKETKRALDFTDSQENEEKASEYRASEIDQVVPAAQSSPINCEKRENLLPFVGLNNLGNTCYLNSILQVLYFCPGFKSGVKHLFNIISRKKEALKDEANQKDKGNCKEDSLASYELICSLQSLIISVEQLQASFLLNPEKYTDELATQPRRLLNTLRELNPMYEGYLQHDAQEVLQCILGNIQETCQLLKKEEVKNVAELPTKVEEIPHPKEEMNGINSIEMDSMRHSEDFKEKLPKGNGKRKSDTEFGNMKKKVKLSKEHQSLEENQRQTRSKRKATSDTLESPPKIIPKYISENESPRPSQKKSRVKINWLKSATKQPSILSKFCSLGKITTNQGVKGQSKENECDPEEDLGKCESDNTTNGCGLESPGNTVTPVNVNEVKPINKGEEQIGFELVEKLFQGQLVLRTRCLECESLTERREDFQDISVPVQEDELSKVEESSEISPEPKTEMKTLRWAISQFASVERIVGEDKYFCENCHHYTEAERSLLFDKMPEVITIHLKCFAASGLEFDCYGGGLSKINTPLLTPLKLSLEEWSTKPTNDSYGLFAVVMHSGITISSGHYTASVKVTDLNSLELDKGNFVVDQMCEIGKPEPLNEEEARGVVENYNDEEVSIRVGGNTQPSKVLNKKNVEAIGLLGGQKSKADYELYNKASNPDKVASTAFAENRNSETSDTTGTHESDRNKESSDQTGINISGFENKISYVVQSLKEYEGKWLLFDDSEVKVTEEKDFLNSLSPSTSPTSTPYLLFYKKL
Cytochrome P450 3A4 (Homo sapiens), sequence (P08684 whole entry, looked up): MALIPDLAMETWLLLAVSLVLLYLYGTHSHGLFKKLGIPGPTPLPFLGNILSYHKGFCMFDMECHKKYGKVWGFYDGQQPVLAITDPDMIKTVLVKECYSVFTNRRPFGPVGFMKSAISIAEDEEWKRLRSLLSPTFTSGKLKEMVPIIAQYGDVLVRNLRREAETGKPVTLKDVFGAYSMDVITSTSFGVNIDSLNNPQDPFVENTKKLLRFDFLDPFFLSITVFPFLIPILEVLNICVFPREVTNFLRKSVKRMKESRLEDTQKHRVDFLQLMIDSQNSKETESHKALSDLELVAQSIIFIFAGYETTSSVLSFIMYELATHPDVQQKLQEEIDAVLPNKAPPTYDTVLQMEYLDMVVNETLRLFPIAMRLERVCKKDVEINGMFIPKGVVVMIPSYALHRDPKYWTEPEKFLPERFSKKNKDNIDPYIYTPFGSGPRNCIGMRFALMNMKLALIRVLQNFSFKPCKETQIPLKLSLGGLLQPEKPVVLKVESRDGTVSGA

O=C(O)c1ccc(-c2cc(C(F)(F)F)ccc2Cl)cc1
inactive: Potency (Furin (Homo sapiens)) | Potency [1] | Potency [2]

Clc1ccc(-c2nn3c(COc4cccc(OCc5nnc6sc(-c7ccc(Cl)cc7)nn56)c4)nnc3s2)cc1
inactive: Potency (Furin (Homo sapiens)) | Potency [5]
active: Potency [1] 50.1 µM | Potency [3] 20 µM | Potency [4] 12.6 µM

CCN(CC)c1ccc(/C=N/NC(=O)c2ccc(O)cc2)cc1
inactive: Potency [1] | Potency [6] | Potency [7] | Potency [5] | Potency [8]
active: Potency (Furin (Homo sapiens)) 24.1 µM

O=C(O)c1c(-c2ccccc2)oc2ccc(OCc3ccc(Cl)c(Cl)c3)cc12
active: Potency (Furin (Homo sapiens)) 66.3 µM | Potency [9] 17.8 µM | Potency [2] 8.91 µM | Potency [3] 3.98 µM | Potency [10] 17.8 µM | Potency [11] 75.7 µM
inactive: Potency [4] | Potency [5] | outcome [12] | outcome [13] | activity change, negative = inhibition [14] 10.2% [at 12.7 µM] | outcome [15] | Potency [16]

O=C(OC1Cc2c(O)cc(O)cc2OC1c1cc(O)c(O)c(O)c1-c1c(C2Oc3cc(O)cc(O)c3CC2O)cc(O)c(O)c1O)c1cc(O)c(O)c(O)c1 (centres undefined)
18.1%: max response ([20]; measured here: cell count channel max response)
inactive: Potency [17] | outcome [18] | outcome [19] | activity change, negative = inhibition ([20]; at 57.5 µM (top of the series)) 6.85% | Potency [2] | Potency [5]
active: Potency [21] 44.7 µM | Potency (Furin (Homo sapiens)) 17.5 µM | Potency [22] 44.1 µM | Potency [4] 22.4 µM
26.1%: max response ([20]; measured here: lipid channel max response)

Clc1nc2n[nH]nc2nc1Cl
active: Potency (Furin (Homo sapiens)) 39.8 µM | Potency [1] 22.4 µM | Potency [3] 5.62 µM
inactive: Potency [2] | Potency [5]

N#Cc1ccccc1OCC1CN(Cc2cccc(C(F)(F)F)c2)C(=O)c2c(ccnc2-c2ccc(OCC(=O)O)cc2)O1 (centres undefined)
inactive: Potency (Furin (Homo sapiens)) | Potency [1] | Potency [2] | Potency [5]
active: Potency [4] 70.8 µM | Potency [10] 56.2 µM

CC(=O)C(N=Nc1ccc(S(=O)(=O)Nc2ccccn2)cc1)C(=O)Nc1ccc(Cl)cc1 (centres undefined)
active: Potency [1] 44.7 µM | Potency [3] 20 µM | Potency [4] 22.4 µM | Potency [10] 25.1 µM
inactive: Potency (Furin (Homo sapiens)) | Potency [2] | Potency [5]

O=C(O)c1ccc(C2Nc3ccccc3-c3nnc(SCc4ccc(Cl)cc4)nc3O2)cc1 (centres undefined)
active: Potency [9] 20 µM | Potency [3] 15.8 µM | Potency [4] 316 µM | Potency [10] 89.1 µM
inactive: Potency (Furin (Homo sapiens)) | Potency [2] | Potency [5]

Reference: PubChem BioAssay (NCATS)
